Compound activity deposited in PubChem BioAssay by several laboratories.
L major viab = Leishmania major promastigote growth inhibition | inhibition, % at 10 µM | 200,000 compounds, 9% hits | Leishmania major promastigotes, resazurin fluorescence viability; in the data active = inhibition above about 50%;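 note: promastigotes grown with compound for 44 hours at 28 °C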
CHOP inh = CHOP inhibition in unfolded protein response; CHO-K1 CHOP-promoter luciferase, tunicamycin-induced, 15-18 h; inhibition, % at 10 µM; 220,000 compounds, 3.8% hits; AID 2732;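 active = compounds that reduced the stress-induced luciferase reporter signal by more than about 70% of percent inhibition, limit read from the data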;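 note: 0% = tunicamycin plus vehicle and 100% = wells without tunicamycin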
WT yeast gro inh = growth inhibition of WT yeast, mitochondrial fusion screen | mitochondrial fusion phenotypic screen, WT strain | inhibition, % at 10 µM | 190,000 compounds, 2.1% hits; in the data active = inhibition above about 58%; tested in S. cerevisiae
RAM network inh = blocks the yeast RAM network. S. cerevisiae dse1pr::URA3 reporter, 5-FOA growth OD615, 2 d; analog-sensitive cbk1-as2 kinase mutant strain. 190,000 compounds, 1.8% hits. AID 868. inhibition, % at 50 µM;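 active = inhibition above a set limit, 3 SD over mean compound inhibition, cut at about 8.4% in these data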;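 note: 0% = DMSO-only wells with no growth and 100% = 10 µM 1-NA-PP1 full growth; inhibition rescues growth on 5-FOA so higher OD means more RAM inhibition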
The depositor's hits bear a star; . = not tested or not shown. Most compounds without a hit are left out; they make up all but 13% or so of the library.

SMILES | L major viab | CHOP inh | WT yeast gro inh | RAM network inh
Cc1cc(C)cc(OCc2ccc(C(=O)O)o2)c1 | -4.3 | 47.7 | -8.0 | -1.0
COc1cccc(/C=N/NC(=O)C(=O)NCc2cccnc2)c1O | 98.3* | 56.2 | -2.8 | 3.3
CCOC(=O)C1=C(c2ccccc2)NC(=S)NC1c1ccc(Cl)c([N+](=O)[O-])c1 (stereo unspecified) | 57.8* | 49.5 | 1.2 | 4.0
COC(=O)c1ccc(-c2ccco2)n1Cc1cccc(C)c1 | 2.0 | -7.0 | 63.6* | -0.2
Cc1ccc(NC(=O)C(NC2CCCc3ccccc32)c2ccccc2)c([N+](=O)[O-])c1 (stereo unspecified) | 89.3* | -21.7 | -3.5 | 1.2
CCNS(=O)(=O)c1ccc2nc(NC(=O)/C=C/c3cc(OC)c(OC)c(OC)c3)sc2c1 | 51.9* | 23.7 | -12.2 | 1.8
CCCN(CCO)Cc1ccc2ccccc2c1 | 3.3 | 7.7 | -2.0 | 0.2
Cc1ccc(CN=C2NC(=O)C(CC(=O)NCCc3ccccc3)S2)cc1 (stereo unspecified) | -4.1 | 16.9 | -6.1 | 4.0
Cc1ccc(NC(=O)Cc2nc(CSc3nnc(-c4ccc5c(c4)OCO5)o3)cs2)cc1 | 87.0* | 44.8 | 15.9 | 4.6
CC(C)N(Cc1nc(-c2ccccc2)no1)C(=O)C(Cl)(Cl)Cl | 12.6 | 25.6 | 72.1* | 5.2
O=C(NCc1cccs1)C1CC(=O)N(c2ccc(Cl)cc2)C1 (stereo unspecified) | -6.8 | -3.6 | -6.7 | 3.8
COC(=O)c1ccc(NC(=O)Nc2ccc(F)cc2)cc1 | -7.8 | 39.5 | 23.8 | 0.8
c1ccc(-c2csc3nnc(SCc4ccc5c(c4)OCCO5)n23)cc1 | 56.3* | 8.0 | 22.0 | 1.0
COc1ccc(C(C)C)cc1S(=O)(=O)N1CCN(c2ccccc2)CC1 | 2.6 | 53.2 | 66.2* | 10.6*
Cn1c(=O)c2c(nc(N3CCCCCC3)n2Cc2cccc3ccccc23)n(C)c1=O | 34.5 | 61.9 | 80.8* | 4.2
O=C(c1ccc(S(=O)(=O)c2ccccc2Cl)c([N+](=O)[O-])c1)N1CCCCCC1 | 97.8* | 41.0 | -7.5 | 2.9
CC(=O)Nc1cccc(NC(=S)Nc2ccc(F)cc2F)c1 | 1.0 | 10.0 | -23.0 | 0.4
CC(C)(C)c1ccc(/C=N/OCC(=O)NCc2ccc(F)cc2)cc1 | -2.0 | 75.1* | 49.2 | 5.3
Cc1ccc(C)c(N(CC(=O)Nc2cc(Cl)ccc2Oc2ccccc2)S(C)(=O)=O)c1 | 51.5* | 19.1 | 21.2 | 6.0
Cc1ccc(NC(=O)CCCN2C(=S)NC(C)(C)CC2C)cc1 (stereo unspecified) | -4.3 | 12.7 | -6.6 | -0.9
COc1cc(CCC(=O)Nc2nnc(-c3cccnc3)s2)cc(OC)c1OC | 11.9 | -14.9 | -6.9 | 0.0
CC1Cc2ccccc2N1C1=CC(=O)CCC1 (stereo unspecified) | 97.7* | 12.0 | -12.9 | 0.5
O=c1cc(C(F)(F)F)[nH]c2c(OC(F)(F)F)cccc12 | . | -5.1 | . | .
CN(C)/C=N/c1ncc(-c2ncc(C(F)(F)F)cc2Cl)cn1 | -3.0 | -28.5 | -8.4 | 1.5
N#Cc1c(-c2cccs2)cc(-c2ccccn2)nc1N | -3.4 | -53.8 | 18.3 | 2.9
SMILES | L major viab | CHOP inh | WT yeast gro inh | RAM network inh
CC(C)c1cccc(C(C)C)c1NC(=S)Nc1cccc(Cl)c1 | . | 26.5 | . | .
O=C(N/N=C/c1ccc[nH]1)c1ccccc1OCc1ccccc1Cl | 33.3 | 17.6 | 10.6 | 1.7
O=C(CN(Cc1ccccc1)S(=O)(=O)c1cccc(C(F)(F)F)c1)NC1CCCCC1 | 0.5 | 49.3 | -7.1 | 8.8*
S=C(NCCCN1CCOCC1)Nc1ccc(Cl)c(Cl)c1 | 94.6* | 6.8 | 2.4 | 0.3
COC(=O)c1c(NC(=O)C2CC2)sc2c1CCCC2 | 3.3 | 76.8* | 23.5 | 0.1
CC(C)C[C@H](NC(=O)c1[nH]cnc1C(=O)N[C@@H](Cc1ccccc1)C(=O)OC(C)(C)C)C(=O)OC(C)(C)C | . | 48.0 | . | .
Cc1cccn2c(=O)c3cc(C#N)c(=NC(=O)c4ccncc4)n(CCCOC(C)C)c3nc12 | 61.1* | -38.8 | 1.2 | -0.3
COc1cc(CNCCO)cc(Cl)c1OCc1ccc(Cl)cc1Cl | 100.3* | 95.2* | 85.4 | -0.3
COc1ccc(/C=N/NC(=O)CN(Cc2ccccc2)S(=O)(=O)c2ccc3c(c2)OCCO3)cc1 | 90.4* | 40.1 | -5.6 | 0.3
Cc1cccc(C(=O)NNC(=O)c2ccc(Br)cc2)c1 | -1.3 | 22.6 | -2.5 | 2.2
COCCCN1C(=O)c2[nH]nc(-c3cc(C)cc(C)c3O)c2C1c1ccc(O)c(OC)c1 (stereo unspecified) | 8.9 | 12.1 | -3.8 | 3.0
O=C(CS(=O)(=O)Cc1ccccc1)Nc1ccc(S(=O)(=O)N2CCOCC2)cc1 | -4.2 | -10.7 | -2.7 | 2.0
O=C(CN1CCN(c2ccc(Cl)cc2[N+](=O)[O-])CC1)N1CCOCC1 | . | 0.6 | . | .
CN(C)CCN=Cc1c(O)n(Cc2ccccc2)c(=O)c2ccccc12 | 18.5 | -29.2 | 2.3 | 0.8
Cc1ccc(C(C)C)cc1OCCOCCN1CCCC1 | 99.8* | -8.1 | 10.8 | 0.3
Cc1cc(NC2CCCCC2)nc(NCc2ccccc2)n1 | 97.1* | 55.7 | 46.2 | 0.1
CCOc1ccc(CN2CCN(Cc3cccn3-c3nccs3)CC2CCO)cc1 (stereo unspecified) | . | 10.6 | . | .
COc1ccccc1NS(=O)(=O)c1ccc(O)c(C(=O)OCC(=O)N2c3ccccc3CC2C)c1 (stereo unspecified) | -1.6 | 37.5 | 8.7 | 5.0
CC(C)CC(=O)Nc1nnc(-c2ccco2)s1 | 13.7 | 84.3* | -7.2 | 2.8
COc1ccccc1C(=O)O/N=C(\N)c1ccc(Cl)cc1 | 6.6 | -29.6 | 14.7 | 0.4
CC(=O)c1c(C)[nH]c(C(=O)CSc2ncnc3sc(-c4ccccc4)cc23)c1C | 74.1* | 50.0 | 22.1 | 3.6
CC/C(Cc1ccccc1)=N\NC(=O)c1cc([N+](=O)[O-])cc([N+](=O)[O-])c1 | 58.9* | 18.7 | 1.8 | 1.4
CCC(C)(C)C1CCC2(CC1)NC(=S)N(c1ccccc1)N2 (stereo unspecified) | . | -18.2 | . | .
CCOC(=O)/C(C#N)=C/c1c(Oc2cccc(C)c2)nc2c(C)cccn2c1=O | 0.9 | 77.0* | 1.3 | 2.2
COc1ccccc1Nc1nc(-c2sc(NC(=O)c3ccco3)nc2C)cs1 | 99.7* | 37.9 | -2.9 | 2.4
SMILES | L major viab | CHOP inh | WT yeast gro inh | RAM network inh
O=C1N/C(=C/c2ccc(Br)s2)C(=O)N1c1ccccc1 | 1.1 | 96.2* | -6.2 | 3.1
CCOC(=O)c1ccc(NC(=O)CN2C(=O)NC3(CCC(C)CC3)C2=O)cc1 (stereo unspecified) | -0.1 | 9.8 | 0.9 | -0.9
O=C(NC(NCc1cccnc1)C(Cl)(Cl)Cl)c1cccc2ccccc12 (stereo unspecified) | 83.8* | 21.1 | -3.4 | -1.1
COc1ccc(S(=O)(=O)NCc2ccccn2)cc1Cl | 0.0 | 7.5 | -8.2 | 0.8
O=C(Oc1ccc(C(=S)N2CCCCC2)cc1)c1ccccc1 | 13.5 | 14.7 | 37.9 | 0.5
CC(CNC(=O)C(C)(C)C)NC(=O)C(C)(C)C (stereo unspecified) | 41.4 | 43.8 | 10.9 | 0.4
Cc1cccc(NC(=O)Cn2c(O)c(N=NC(=O)c3ccncc3)c3ccccc32)c1 | 1.4 | 83.9* | -2.8 | 3.1
COc1cc(/C=N/NC(=O)CN(Cc2ccccc2)S(=O)(=O)c2ccc3c(c2)OCCO3)ccc1O | 6.5 | 21.2 | 6.8 | 4.8
CN(Cc1nc(-c2cnccn2)no1)Cc1n[nH]c2c1CCCC2 | -4.9 | 1.4 | 7.1 | 3.2
